Laboratory results from PubChem BioAssay (NCI).
About 79,000 compounds went through this panel and 15% of them were active in at least one assay; those are over-represented in the sample as a whole. A number with no mark means an inactive call. Rule as the data show it: active = growth inhibition above about 70%; inactive = the rest.

Assay: NCI Yeast Anticancer Drug Screen. Data for the cln2 rad14 strain (AID 165);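 also: 0% = growth equal to vehicle treated cultures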
Conditions: S. cerevisiae cln2 rad14 strain, at 50.0 µM, hits give high values
Outline: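 The screen exposed genetically defined yeast (cln2 rad14) to test compounds and scored growth inhibition relative to vehicle-treated controls.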

Compound | growth inhibition [%]
CC(=O)Nc1ccc(Cc2ccc(Cl)cc2)cc1 | 10.8
CCC(=O)Nc1ccc(C)cc1C | 13.7
CC(C)c1ccc(OC(=N)c2ccccc2)cc1 | -3.95
CC/C(=N/NC(=O)c1ccccc1)c1ccccc1 | -19.4
CCOC(=O)c1cc(=O)[nH]c(N)n1 | -38.2
O=C1OCC(O)=C1C(c1ccc(Cl)cc1)c1cc2c(cc1O)OCO2 (centres undefined) | -16.3
COC(=O)c1ccccc1/C=C1\Cc2ccc3c(c2C1=O)CCCC3 | -7.4
CC(C)CNC(=S)N/N=C/C=C/c1ccc([N+](=O)[O-])cc1 | -16.7
CC(=O)c1ccccc1NC(=O)C(=O)C(C(=O)c1ccc2ccccc2c1)C1OC(=O)c2ccccc21 (centres undefined) | -44.2
C[Si](C)(C)N1CCCC1 | 12.4
O=S(=O)(CC(Br)c1ccccc1)c1ccccc1 (centres undefined) | -4.3
COc1cc(C)oc(=O)c1 | -16.6
CCOC(C)OCCCI (centres undefined) | -9.7
c1cc(CCc2ccncc2)ccn1 | 3.6
O=C1NC(c2ccccc2)(c2ccccc2)C(=O)N1CCCCCCN1C(=O)NC(c2ccccc2)(c2ccccc2)C1=O | 0.25
CCNC(=O)C1CC2C=CC1C2 (centres undefined) | 12.6
COc1ccc(/C=C2\N=C(c3ccc(N)cc3)OC2=O)cc1OC | 20.1
COc1ccc2[nH]c3c4c(cc(-c5ccccc5)c3c2c1)C(=O)N(c1ccccc1)C4=O | 11.2
COc1ccc2cc3n(cc-2c1=O)CCc1cc2c(cc1-3)OCO2 | -14.4
Nc1ccc(NC(=S)Nc2ccccc2)cc1 | 2.2

Compound | growth inhibition [%]
CN(CCC(=O)O)S(=O)(=O)c1ccccc1 | -9.1
C1COC(C2=NCCO2)=N1 | -42
Cc1oc2ccccc2c(=O)c1Cn1cnc2ccc([N+](=O)[O-])cc21 | 11.8
O=C1/C(=C/c2ccc(F)cc2)CC/C1=C\c1ccc(F)cc1 | -2.55
CC(=O)c1ccc(O)c(CN(C2CCCCC2)C2CCCCC2)c1O | 12.4
O=c1c2ccccc2c2nccn2c2ccccc12 | -9.1
C=CCNC(=O)N(CCCC(NC(C)=O)C(=O)NCc1ccccc1)Cc1ccccc1 (centres undefined) | 26.4
CCOP(C)(=O)C(Cc1c[nH]c2ccccc12)C(=O)O (centres undefined) | 13
COc1cc(O)c2c(c1)C(=O)c1cc3c(c(O)c1C2=O)C(O)C(OC)C(C)(O)C3O (centres undefined) | 42.6
C=CCNC(=S)NNC(=S)NCC=C | 3.6
CN1C(=O)C(n2[nH]c(=O)n(-c3ccccc3)c2=O)C(=O)N(C)C1=O | -23.1
CC(=O)OCC1C(=O)OCC1C(=O)N1Cc2cc3ccccc3nc2C1 (centres undefined) | -18.9
CC1=CC(=O)/C(=C/N2C(=O)CNC2=S)C(=O)O1 | 15.4
CC/C(=N\NS(=O)(=O)c1ccc(C)cc1)c1ccc(Br)cc1 | -7.3
O=C(Oc1ccc(OC(=O)c2ccccc2)c(C2CCCCCC2)c1)c1ccccc1 | 14.3
CCCCN(CCCC)CC(O)c1cc(-c2ccc(C(F)(F)F)cc2)nc(-c2ccc(C(F)(F)F)cc2)c1 (centres undefined) | -24.2
CN(C)C(=O)c1cccc(C2CCCCC2)c1O | -81.4
C=C(CC(=O)OCC)C(=O)OCC | 1.95
CCCCCC/C=C\CCCCCCCCCc1cccc(OC)c1O | 14.5
O=C(NNC(=O)c1ccccc1Br)c1ccccc1Br | 0.45

Assay: NCI Yeast Anticancer Drug Screen. Data for the bub3 strain (AID 167)
Conditions: S. cerevisiae bub3 mutant strain, at 50.0 µM, hits give high values
Outline: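 Steps: expose the mutant yeast strain to compound; grow alongside vehicle-treated cultures; measure growth; express inhibition against the vehicle cultures.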

Compound | growth inhibition [%]
CC(=O)Nc1ccc(Cc2ccc(Cl)cc2)cc1 | -9.8
CCC(=O)Nc1ccc(C)cc1C | 2.6
CC(C)c1ccc(OC(=N)c2ccccc2)cc1 | 7.85
CC/C(=N/NC(=O)c1ccccc1)c1ccccc1 | 8.5
CCOC(=O)c1cc(=O)[nH]c(N)n1 | 10.4
O=C1OCC(O)=C1C(c1ccc(Cl)cc1)c1cc2c(cc1O)OCO2 (centres undefined) | 0.05
COC(=O)c1ccccc1/C=C1\Cc2ccc3c(c2C1=O)CCCC3 | 5.6
CC(C)CNC(=S)N/N=C/C=C/c1ccc([N+](=O)[O-])cc1 | 2.7
CC(=O)c1ccccc1NC(=O)C(=O)C(C(=O)c1ccc2ccccc2c1)C1OC(=O)c2ccccc21 (centres undefined) | 4.85
C[Si](C)(C)N1CCCC1 | 3.5
O=S(=O)(CC(Br)c1ccccc1)c1ccccc1 (centres undefined) | 60.5
COc1cc(C)oc(=O)c1 | 8.1
CCOC(C)OCCCI (centres undefined) | -13.3
c1cc(CCc2ccncc2)ccn1 | 1.3
O=C1NC(c2ccccc2)(c2ccccc2)C(=O)N1CCCCCCN1C(=O)NC(c2ccccc2)(c2ccccc2)C1=O | -7.15
CCNC(=O)C1CC2C=CC1C2 (centres undefined) | 3.05
COc1ccc(/C=C2\N=C(c3ccc(N)cc3)OC2=O)cc1OC | 10.3
COc1ccc2[nH]c3c4c(cc(-c5ccccc5)c3c2c1)C(=O)N(c1ccccc1)C4=O | -4.3
Nc1ccc(NC(=S)Nc2ccccc2)cc1 | -7.05
CN(CCC(=O)O)S(=O)(=O)c1ccccc1 | -46.4

Compound | growth inhibition [%]
C1COC(C2=NCCO2)=N1 | 6.1
Cc1oc2ccccc2c(=O)c1Cn1cnc2ccc([N+](=O)[O-])cc21 | 5.85
O=C1/C(=C/c2ccc(F)cc2)CC/C1=C\c1ccc(F)cc1 | -13.8
CC(=O)c1ccc(O)c(CN(C2CCCCC2)C2CCCCC2)c1O | -18
O=c1c2ccccc2c2nccn2c2ccccc12 | -0.3
C=CCNC(=O)N(CCCC(NC(C)=O)C(=O)NCc1ccccc1)Cc1ccccc1 (centres undefined) | -5.25
CCOP(C)(=O)C(Cc1c[nH]c2ccccc12)C(=O)O (centres undefined) | -12.8
COc1cc(O)c2c(c1)C(=O)c1cc3c(c(O)c1C2=O)C(O)C(OC)C(C)(O)C3O (centres undefined) | 64.8
C=CCNC(=S)NNC(=S)NCC=C | -16.4
CN1C(=O)C(n2[nH]c(=O)n(-c3ccccc3)c2=O)C(=O)N(C)C1=O | 16.9
CC(=O)OCC1C(=O)OCC1C(=O)N1Cc2cc3ccccc3nc2C1 (centres undefined) | 31.2
CC1=CC(=O)/C(=C/N2C(=O)CNC2=S)C(=O)O1 | -4.25
CC/C(=N\NS(=O)(=O)c1ccc(C)cc1)c1ccc(Br)cc1 | -3.6
O=C(Oc1ccc(OC(=O)c2ccccc2)c(C2CCCCCC2)c1)c1ccccc1 | 7.1
CCCCN(CCCC)CC(O)c1cc(-c2ccc(C(F)(F)F)cc2)nc(-c2ccc(C(F)(F)F)cc2)c1 (centres undefined) | -33.8
CN(C)C(=O)c1cccc(C2CCCCC2)c1O | -18.6
C=C(CC(=O)OCC)C(=O)OCC | 1.25
CCCCCC/C=C\CCCCCCCCCc1cccc(OC)c1O | 7.8
O=C(NNC(=O)c1ccccc1Br)c1ccccc1Br | -25.1
